Test system: Vero E6 infected with SARS-CoV-2
Test: inhibition of SARS-CoV-2 cytopathic effect; higher = more antiviral protection, active = above 15
Settings: 48 h

Measured: inhibition of SARS-CoV-2 cytopathic effect

CCCn1c(=O)c2[nH]cnc2n(-c2ccc(Cl)cc2)c1=O [arofylline]
inactive: 1 nM -3.55% | 8.33 nM -1.13% | 100 nM 0.16% | 833.33 nM -6.97% | 10000 nM -3.81%

Cc1ccc2c(N3CCN(CCc4cccc(N5CCNC5=O)c4)CC3)cccc2n1
inactive: 1 nM -2.94% | 8.33 nM -3.04% | 100 nM -3.97% | 833.33 nM 1.55% | 10000 nM 1.48%

CC[C@@H](Nc1c(Nc2cccc(C(=O)N(C)C)c2O)c(=O)c1=O)c1ccc(C)o1 [navarixin]
inactive: 1 nM -0.8% | 8.33 nM 1.26% | 100 nM 0.77% | 833.33 nM 1.8% | 10000 nM -2.11%

CC(C)=CCC[C@](C)(O[C@@H]1O[C@H](CO)[C@@H](O)[C@H](O)[C@H]1O)[C@H]1CC[C@]2(C)[C@@H]1[C@H](O)C[C@@H]1[C@@]3(C)CC[C@H](O[C@@H]4O[C@H](CO)[C@@H](O)[C@H](O)[C@H]4O[C@@H]4O[C@H](CO)[C@@H](O)[C@H](O)[C@H]4O)C(C)(C)[C@@H]3CC[C@]12C [ginsenoside-RD]
inactive: 1 nM -2.36% | 8.33 nM -1% | 100 nM 2.51% | 833.33 nM 0.27% | 10000 nM 0.18%

COc1ccc(CNCc2cccc3ccccc23)cc1
inactive: 1 nM -2.74% | 8.33 nM -2.35% | 100 nM -0.58% | 833.33 nM -2.06% | 10000 nM -0.83%

COc1ccc(C(=O)Nc2sc3c(c2C(N)=O)CCCC3)cc1OC
inactive: 1 nM -0.36% | 8.33 nM -0.47% | 100 nM -3.78% | 833.33 nM -0.85% | 10000 nM 0.05%
